An excerpt weighted towards active compounds, which were near 5.4% of everything screened.
PP1 counter: PP1-alpha (human) inhibition in PP5 counter-screen; P62136; purified PP1alpha, OMFP fluorescence; inhibition, % at 6.7 µM; 320,000 compounds, 0.9% hits; AID 2235;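 active means inhibition above the mean inhibition of all tested compounds plus 3 SD, computed separately for each screening campaign, cut at about 15% in these data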
CSC inhib: cancer stem cell inhibition. AID 2717. inhibition, % at 7.5 µM. 300,000 compounds, 1.1% hits. cancer stem cell-like cells viability, luminescence; in the data active means inhibition above about 75%; tested in HMLE shEcad cells
ALR inh: inhibitors of human sulfhydryl oxidase ALR | P55789 | purified ALR, DTT oxidation, H2O2 HRP-luminol luminescence | inhibition, % (test concentration not listed) | 290,000 compounds, 3.8% hits;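 active means mean replicate inhibition above about 79%, with every replicate also reaching it, limit read from the data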
PP5 inh: inhibitors of human protein phosphatase 5 (PP5); purified PP5c, OMFP substrate fluorescence; 320,000 compounds, 0.18% hits; AID 1987; inhibition, % at 6.7 µM; P53041;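 active means inhibition above the campaign's mean inhibition across all tested compounds plus 3 SD, cut at about 9.5% in these data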;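 further: 0% = DMSO only and 100% = 100 µM cantharidin control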
Target sequence (P53041 whole entry, looked up): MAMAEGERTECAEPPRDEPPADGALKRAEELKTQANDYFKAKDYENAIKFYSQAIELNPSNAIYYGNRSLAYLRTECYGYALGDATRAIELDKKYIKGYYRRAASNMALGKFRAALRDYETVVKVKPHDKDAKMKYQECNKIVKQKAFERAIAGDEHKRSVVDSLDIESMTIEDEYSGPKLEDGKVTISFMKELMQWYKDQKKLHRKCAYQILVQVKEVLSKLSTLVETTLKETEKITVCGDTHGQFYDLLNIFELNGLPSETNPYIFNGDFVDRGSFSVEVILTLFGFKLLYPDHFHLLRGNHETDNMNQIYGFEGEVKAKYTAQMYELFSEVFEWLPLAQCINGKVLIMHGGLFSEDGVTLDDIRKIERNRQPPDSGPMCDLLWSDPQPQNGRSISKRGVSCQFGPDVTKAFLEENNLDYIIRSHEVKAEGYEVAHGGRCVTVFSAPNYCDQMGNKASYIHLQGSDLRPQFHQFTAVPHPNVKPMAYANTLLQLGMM
Calb FLC: affects C. albicans growth with fluconazole | C. albicans CaCi-2 (fluconazole-resistant clinical isolate) + fluconazole, Alamar Blue growth, 48 h | 300,000 compounds, 0.57% hits | AID 1979 | growth inhibition, % (concentration not given with the values);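 active means growth inhibition above about 58% in most replicates, limit read from the data, passing the limit was not always enough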;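 further: all wells also contain fluconazole at 8 µg/ml as a sub-toxic cotreatment; 0% = median of DMSO wells and 100% = median of geldanamycin control wells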
* hit, by the source's call; ? = inconclusive; / = no result shown.

SMILES	PP1 counter	CSC inhib	ALR inh	PP5 inh	Calb FLC
COc1ccc(/C(C)=N/NC(=O)c2ccncc2)cc1	-3.0	-9.3	/	-2.7	-0.3
CCOC(=O)C1=C(C)C(c2ccc(OC)cc2OC)NC(=O)N1 (stereo not drawn)	-4.7	-10.2	-3.4	-0.8	0.8
Cc1ccc(/C=C2\SC(=S)N(/N=C/c3cc([N+](=O)[O-])ccc3O)C2=O)o1	6.1	0.1	98.1*	-1.0	?
Cc1ccc(NC(=O)CSc2nc(N)cc(=O)[nH]2)cc1S(=O)(=O)N1CCCCCC1	/	/	98.5*	/	/
Cc1cccc(N2CCN(C(=O)CC(NC(=O)c3ccccc3Cl)c3ccccc3)CC2)c1C (stereo not drawn)	3.4	-7.0	-3.8	2.3	10.0
O=C(Nc1ccc(Cl)cc1)[C@@H]1[C@@H]2C(=O)N(c3cccc(F)c3)C(=O)[C@@H]2[C@H]2C=CC=NN21	0.6	-7.1	0.5	-1.9	-1.8
CC(C)(C)[C@@H]1CCC(=O)N(CC[C@H](Sc2ccc(Br)cc2)c2ccccc2)CC1	/	107.6*	-9.4	/	/
COC(=O)C1(Cc2ccc(O)c(CC3OC3(C)C)c2)OC(=O)C(O)=C1c1ccc(O)cc1 (stereo not drawn)	0.8	5.4	97.6*	2.8	-4.4
Nc1oc2ccccc2c1C(=O)Cc1ccccc1O[C@@H]1O[C@H](CO)[C@@H](O)[C@H](O)[C@H]1O	-3.4	-2.4	90.3*	1.2	-6.3
CCCCCn1c(=O)[nH]c2cc(C(=O)NCCN3CCCCC3C)ccc2c1=O (stereo not drawn)	0.3	-3.4	-0.9	2.9	7.5
CCN1CCN(CCCNC(=O)c2ccc(/C=C3/Sc4ccccc4N(Cc4ccccc4F)C3=O)cc2)CC1	-0.7	103.5*	-10.8	2.5	3.0
CCn1c(C)nc2cc(C(=O)NNC(=S)Nc3ccc(Cl)cc3Cl)ccc21	4.1	4.6	/	1.1	95.3*
CC1CN(C(=O)C(C)N2CCN(c3ccccc3Cl)CC2)CC(C)O1 (stereo not drawn)	-3.3	-9.7	-1.7	0.0	-18.4
COc1ccc(N(CC(=O)N/N=C/c2cc3ccc(OC)cc3nc2Cl)S(=O)(=O)c2ccccc2)cc1	-0.3	-8.5	-19.9	2.8	14.2
O=C(c1cnn(C(=O)c2ccc(O)cc2)c1)c1ccccc1O	1.6	-33.6	/	0.9	1.8
C=CCn1c(SC(C)C(N)=O)nc2sc(CC)cc2c1=O (stereo not drawn)	0.4	/	4.9	3.9	2.8
CCOc1cc(/C=C2/SC(=S)N(Cc3ccccc3)C2=O)ccc1O	3.5	76.3*	2.1	-1.9	16.0
Cc1ccc2c(c1)N(C(=O)CCC(=O)N1CCOCC1)CCO2	-1.0	-12.3	-5.8	-3.6	-7.8
CC(=O)Nc1cccc(NC(=O)CCCC2CCCCC2)c1	3.4	9.7	-1.3	0.8	4.2
O=C(CSc1nc2ccc(Cl)cc2[nH]1)Nc1ccc2[nH]c(=O)[nH]c2c1	-3.9	-17.5	97.9*	-0.9	/
Cc1ccnc2nc(C(=O)OCC(=O)c3ccc(NC(=O)CC(C)C)cc3)nn12	/	-7.6	-4.4	/	/
CC(=O)Nc1ccc(NC(=O)c2c(C)noc2C)cc1	-4.1	13.1	1.2	0.0	-0.2
CC(=O)N1CCN(C(=O)c2ccc(S(=O)(=O)Nc3ccccc3Cl)cc2)CC1	-3.0	-11.9	-12.4	0.9	12.3
CCOC(=O)c1ccc(N=Nc2c(C)[nH]n(-c3ccccc3)c2=O)cc1	-3.6	-3.3	-8.6	2.0	-2.5
Cc1ccccc1N=Nc1ccc(O)c2ncccc12	4.0	99.3*	-54.8	1.0	-9.1
SMILES	PP1 counter	CSC inhib	ALR inh	PP5 inh	Calb FLC
Cc1ccc2[nH]c(=O)c(C3C(C#N)=C(N)Oc4c3ccc3cccnc43)cc2c1 (stereo not drawn)	14.2	7.2	-4.8	2.7	99.1*
Cc1cc(N)n(-c2nc3ccccc3s2)n1	-0.7	15.4	98.8*	-2.0	18.0
Cc1[nH]c2ccccc2c1CCC(N)=O	0.1	-3.5	98.5*	-0.9	-2.9
COc1cc(C2Oc3cc(C4Oc5cc(O)cc(O)c5C(=O)C4O)ccc3OC2CO)ccc1O (stereo not drawn)	1.3	-10.4	73.5	-0.1	/
O=[N+]([O-])c1ccccc1/C=C/C=N/n1c(-c2ccccc2F)n[nH]c1=S	-2.2	-3.1	98.0*	-0.3	-3.4
CC(C)N(C(=O)CSc1nn2c(=O)c(C(C)(C)C)nnc2s1)c1ccccc1	0.9	/	10.6	4.7	-4.5
O=c1c2ccccc2oc2ccc(C#CC3(O)CCCCC3)cc12	1.7	92.7*	-3.1	4.8	-5.2
CC(NC(=O)c1ccc([N+](=O)[O-])o1)C12CC3CC(CC(C3)C1)C2 (stereo not drawn)	-12.4	97.3*	-36.9	-3.9	2.2
Cc1ccc(NC(=O)CSCC(=O)Nc2ccc(N3CCOCC3)c(Cl)c2)cc1	2.6	5.9	97.7*	-0.3	-2.1
